The values that follow come from PubChem BioAssay (NCI).

This is part of a sample that, as a whole, favours compounds with a hit. Of some 83,000 tested, about 20% had one in any assay.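 The endpoint reported here, percent growth, reads 100 for growth as untreated, 0 for no net growth and -100 for all cells dead.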 A number with no mark means an inactive call. Activity calls are given as the source filed them. The calls were made as follows: active = growth percent below 10; inactive = the rest.

The first test concerns MCF7 breast. The test is described as follows: NCI-60 one-dose screen, 48 h (100 = growth as untreated, 0 = no growth, -100 = all killed). The following applies: 10 µM unless noted.
Consider `CC[C@]12C=CCN3CC[C@@]4(c5ccc(OC)cc5N(C)[C@H]4[C@@](O)(C(=O)OC)[C@@H]1OC(=O)CCCC[P+](c1ccc(F)cc1)(c1ccc(F)cc1)c1ccc(F)cc1)[C@@H]32`, for which the growth was 5.18% (active). Same read-out and setting: then `COc1ccc2c(c1)N=c1c-2cc2c(O)[nH]c(=S)n2c1=O`, with 34.6%; and `O=C(CSc1nnc(-c2ccc(-c3nc4ccccc4[nH]3)cc2)o1)Nc1ccc(Cl)cc1`, with 7.43% (active). Same read-out and setting: then `N/C(=N\c1nc2ccc([N+](=O)[O-])cc2s1)NC(=O)Nc1ccccc1Cl`, with 36.5%; and `Fc1ccc(N2CC(Cn3c(C(F)(F)F)cc4c(Cl)ncnc43)C2)c(F)c1`, with 57.7%; and `CC1=C(C(=O)OC(C)C)C(c2ccc(O)cc2)NC(=O)N1` (stereo unspecified), with 98.6%.

Consider `Cc1nn(-c2ccccc2)c2nc(C)n(CC(=O)N/N=C/c3ccccc3O)c(=O)c12`, for which the growth was 7.8% (active). On the same count and under the same terms, then `O=CNc1cccc(-n2cnc3cc(-c4ccc(O)cc4)ccc32)c1`, with 35%.

For a further test, the system named is HCT-116 colon. The description is as above. Conditions: 10 µM unless noted.
With `COc1cc(CNC(=O)C[C@H](C)CCC=C(C)C)ccc1OCc1cn(-c2ccc(Br)cc2)nn1`, the growth is 41.9%. Still for that read-out and setting: next, `Cc1cccc(C)c1Nc1nnc(-c2c[nH]c3ccccc23)o1`: 100%; `COc1cc(CNC(=O)C[C@H](C)CCC=C(C)C)ccc1OCc1cn(-c2ccc(Cl)c(Cl)c2)nn1`: 29.8%; `Cc1ccc(C(C)C)cc1Oc1cccc(-c2c(-c3ccc(C(F)(F)F)cc3)ncn2C2CCNCC2)n1`: -94.3% (active). On the same count and under the same terms, next, `COc1cc(CNC(=O)C[C@H](C)CCC=C(C)C)ccc1OCc1cn(-c2cccc(C(F)(F)F)c2)nn1`: 12.5%; `Cc1ccc(Nc2nnc(-c3c[nH]c4ccccc34)o2)c(C)c1`: 1.32% (active); `CC1=C(C)C(=O)C(N2CCSCC2)=CC1=O`: 93%. The same measure, in the same setting: next, `COc1ccc(C(=O)c2cc(C(C)=O)c3c(C)cc(C)cn23)cc1`: 19.6%. `O=C(c1ccc(O)cc1)C1[C@H](c2ccccc2Br)[C@@H](c2ccccc2)NC12C(=O)Nc1ccccc12` (stereo partly specified): the growth was 55.2%. Same read-out and setting: then `C=CCSc1nnc(-c2ccc(-c3nc4ccccc4[nH]3)cc2)o1`, with 74.9%; and `COc1cc(/C=C/C(=O)c2cnn(-c3cc(=O)[nH]c4ccc(C)cc34)c2C)cc(OC)c1OC`, with -77.3% (active). `COc1cc(-c2ccc3ncnc(N4CCc5ccc(Cl)cc54)c3c2)cnc1Cl`: the growth is 8.7% (active). For `COc1ccc(NC(=O)Cn2c(/C=C/c3cccc(OC)c3)nc3ccccc3c2=O)cc1`, the growth is 13.9%.

Regarding `CC[C@]12C=CCN3CC[C@]4(C(=C(C(=O)OC)C1)Nc1cc(OC)c([C@@H]5[C@H]6O[C@H]6[C@@]6(CC)CC(C(=O)OC)=C7Nc8cc(O)ccc8[C@@]78CCN5[C@@H]68)cc14)[C@@H]32`, the growth is -72.3% (active).

In the case of `COc1ccc2nc(NC(=O)c3ccc(N(C)C)cc3)sc2c1`, the growth is 79.8%.

With `Cc1nc(N)ncc1-c1ccc2ncnc(N3CCc4cc(F)c(Cl)cc43)c2c1`, the growth is 70.4%. Still for that read-out and setting: next, `N#Cc1ccc(C(=O)CSc2nc3c(c(Nc4ccc(S(N)(=O)=O)cc4)n2)CCC3)cc1`: 15.7%; `CN(C(=O)CN1C(=O)/C(=C/c2ccco2)SC1=S)C1CCS(=O)(=O)C1` (stereo unspecified): 96.7%.

Consider `O=C(Nc1ccc(-c2ccc3c(c2)NC(=O)/C3=C\c2ccc[nH]2)cc1)Nc1cccc(Cl)c1`, for which the growth is 2.08% (active). For the compound `COC(=O)c1c(C(=O)OC)c2c3ccccc3c3ccccc3n2c1C(=O)C(F)(F)F`, the growth is 98.7%. Same read-out and setting: next, `O=C(N/N=C/c1c[nH]c2ccccc12)Nc1ccc(F)c(Cl)c1`: 25.5%; `O=C(CSc1nnc(-c2ccc(-c3nc4ccc(Cl)cc4[nH]3)cc2)o1)Nc1ccc(Br)cc1`: 8.26% (active); `Cn1cc(-c2cc(N)n3nc(-c4c[nH]c5ccc(Cl)cc45)cc3n2)c2cccnc21`: -90.7% (active). Same read-out and setting: next, `COc1ccc2c(c1)C(Sc1ccc(Cl)cc1)c1c(nc(N)c(C#N)c1N)O2` (stereo unspecified): 48%; `Cc1ccccc1NC(=O)c1cccc(NC(=O)CCl)c1`: 27.3%. The same measure, in the same setting: next, `Oc1cncc(-c2ccc3ncnc(N4CCc5cc(F)c(Cl)cc54)c3c2)c1`: 48.8%; `Nc1nnc(-c2cncc(Br)c2)c(-c2c[nH]c3ccc(Br)cc23)n1`: 22.9%. Regarding `C/C(=N/O)c1ccc(NC(=O)CSc2nnc(-c3ccc(-c4nc5ccc(Cl)cc5[nH]4)cc3)o2)cc1`, the growth is 4.71% (active). The same measure, in the same setting: then `CCCCCCCCc1cccc(CC(=O)Nc2ccc(C)cc2C(=O)O)c1`, with 28.1% [25 µM]. Same read-out and setting: next, `Cc1ccc(C(=O)Nc2cc(-n3cnc(F)c3)cc(C(F)(F)F)c2)cc1C#Cc1cnc2cccnn12`: 19%; `CC[C@]12C=CCN3CC[C@@]4(c5ccc(OC)cc5N(C)[C@H]4[C@@](O)(C(=O)OC)[C@@H]1OC(=O)CCCC[P+](c1ccc(F)cc1)(c1ccc(F)cc1)c1ccc(F)cc1)[C@@H]32`: 23.4%; `COc1ccc2c(c1)N=c1c-2cc2c(O)[nH]c(=S)n2c1=O`: 28.6%.

As for `O=C(CSc1nnc(-c2ccc(-c3nc4ccccc4[nH]3)cc2)o1)Nc1ccc(Cl)cc1`, the growth is 7.32% (active). Still for that read-out and setting: next, `N/C(=N\c1nc2ccc([N+](=O)[O-])cc2s1)NC(=O)Nc1ccccc1Cl`: -2.76% (active). The same measure, in the same setting: then `Fc1ccc(N2CC(Cn3c(C(F)(F)F)cc4c(Cl)ncnc43)C2)c(F)c1`, with -92.1% (active). Still for that read-out and setting: next, `CC1=C(C(=O)OC(C)C)C(c2ccc(O)cc2)NC(=O)N1` (stereo unspecified): 97.1%; `Cc1nn(-c2ccccc2)c2nc(C)n(CC(=O)N/N=C/c3ccccc3O)c(=O)c12`: 24.6%. `O=CNc1cccc(-n2cnc3cc(-c4ccc(O)cc4)ccc32)c1`: the growth was 14.1%.
